# Test results from PubChem BioAssay (NCI).
# Compounds without any hit were thinned out: in the full panel of roughly 83,000, 20% have a hit.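 How to read the values: 0–100, growth inhibition (40 = 60% inhibited); 0, no net growth; -100 to 0, cell death (-40 = 40% of starting cells died; -100 = all dead).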 The source made the active and inactive calls. Rule for the calls: active = growth percent below 10; inactive = the rest.
# Tested on: MDA-MB-468 breast
# Assay: NCI-60 one-dose screen, 48 h (100 = growth as untreated, 0 = no growth, -100 = all killed)
# Conditions: 10 µM unless noted
row,Structure (SMILES),growth
1,CC1(C)CC(=O)CC(C)(C)N1N=O,124% (inactive)
2,COC[CH2][Hg][C]#[C][Hg][CH2]COC,110% (inactive)
3,COc1cc2c(O[C@@H]3OC[C@H](O)[C@H](O)[C@H]3O)c3c(c(-c4ccc5c(c4)OCO5)c2cc1OC)C(=O)OC3,59.3% (inactive)
4,NC(=O)CNc1ccc([As]=[As]c2ccc(NCC(N)=O)cc2)cc1 (stereo not given),-6.99% (active)
5,COc1cc(/C=C/[N+](=O)[O-])cc(Br)c1OC,-34.7% (active)
